Screening data as filed in PubChem.
An excerpt weighted towards active compounds, which were near 1.8% of everything screened.
MsrA inh – bovine MsrA enzyme inhibitors, primary screen, biochemical, absorbance, HTS. Methionine sulfoxide reductase A (Bos taurus). inhibition, % at 15.5 µM. purified bovine MsrA, absorbance read-out. AID 651718, 2012. 360,000 tested, 0.75% active; in the data active = inhibition above about 4.5%;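 also: 0% = vehicle wells with enzyme and 100% = reference inhibitor wells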
NPR2 activator – human GC-B receptor activators, primary screen, HEK293 GC-B cells, cGMP TR-FRET, EC30 CNP. Atrial natriuretic peptide receptor 2 (Homo sapiens), P20594. 0% at EC30 CNP, 100% saturating CNP. activation, % at 10 µM. 370,000 tested, 0.11% active. AID 1920062, 2024;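 active = activation at 10 µM reaching about 35% in either raw or pattern-adjusted values, limit read from the data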
bovine MsrA act – bovine MsrA enzyme activators, primary screen, biochemical, absorbance, HTS; Methionine sulfoxide reductase A (Bos taurus); purified bovine MsrA, absorbance read-out; activation, % at 10.6 µM; 360,000 tested, 0.3% active; AID 602163, 2012; in the data active = activation above about 7.5%;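 also: 0% = vehicle and 100% = reference activator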
HTR2A ag – mouse Htr2a agonists via beta-arrestin recruitment, primary screen, cell-based, luminescence; 5-hydroxytryptamine receptor 2A (Mus musculus), P35363; CHO-K1 mHTR2A beta-arrestin complementation; percent of 30 µM serotonin response; activation, % at 7.6 µM; 360,000 tested, 0.66% active;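 active = activation above a run cutoff, the mean activation of all tested compounds plus 3 SD, cut at about 14% in these data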;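 also: 0% = plate median of compound wells and 100% = 30 µM serotonin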
Target sequence (P35363 whole entry, looked up): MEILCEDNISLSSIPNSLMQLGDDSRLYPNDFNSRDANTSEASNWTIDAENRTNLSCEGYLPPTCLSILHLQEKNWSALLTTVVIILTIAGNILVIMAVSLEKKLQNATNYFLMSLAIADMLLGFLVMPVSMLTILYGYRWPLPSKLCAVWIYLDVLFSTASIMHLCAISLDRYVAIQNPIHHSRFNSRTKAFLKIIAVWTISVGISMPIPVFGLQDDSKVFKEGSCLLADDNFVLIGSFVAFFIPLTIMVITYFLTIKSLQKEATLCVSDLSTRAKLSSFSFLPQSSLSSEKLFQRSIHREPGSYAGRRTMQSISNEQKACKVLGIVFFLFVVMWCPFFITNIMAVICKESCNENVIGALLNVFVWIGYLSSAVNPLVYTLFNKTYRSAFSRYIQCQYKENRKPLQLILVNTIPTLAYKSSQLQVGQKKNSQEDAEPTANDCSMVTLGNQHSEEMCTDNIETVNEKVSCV
GC-A act – GC-A stimulated cGMP production enhancers – HEK293 GC-A cells, cGMP TR-FRET, EC30 ANP, primary screen; Atrial natriuretic peptide receptor 1 (Homo sapiens), P16066; 0% at EC30 ANP, 100% saturating ANP; AID 1671463, 2021; activation, % at 10 µM; 370,000 tested, 0.14% active; in the data active = activation above about 40%
OPRM1 ag – OPRM1 agonists via beta-arrestin recruitment, confirmation, counter-screen for mouse HTR2A agonist project, cell-based, luminescence, single concentration; activation, % at 9.3 µM; shares compounds with HTR2A ag; 2,300 tested, 5.3% active; U2OS OPRM1 beta-arrestin PathHunter; DMSO 0%, DAMGO 9.3 µM 100%; AID 624380, 2012;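 active = mean activation above the mean of DMSO-only wells plus 3 SD, cut at about 0.5% in these data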
HTR2A ag conf – mouse HTR2A agonists, beta-arrestin recruitment, confirmation, cell-based, luminescence, CHO-K1 PathHunter, triplicate. shares compounds with HTR2A ag. DMSO 0%, 30 µM serotonin 100%. activation, % at 7.6 µM. 2,300 tested, 19% active;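 active = mean activation across triplicates above the hit threshold derived in the original primary screen, cut at about 15% in these data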
The depositor's hits bear a star; . = not tested or not shown.

SMILES | MsrA inh | NPR2 activator | bovine MsrA act | HTR2A ag | GC-A act | OPRM1 ag | HTR2A ag conf
O=C(c1ccc(Br)o1)N1CCN(Cc2ccc3c(c2)OCO3)CC1 | -0.8 | -1.4 | -12.9 | 16.7* | -3.6 | 0.8* | 19.6*
CN(Cc1cn[nH]c1-c1ccc2c(c1)OCO2)C1CCOCC1 | -0.4 | 1.7 | -1.9 | -2.9 | -0.2 | . | .
Brc1ccccc1-c1nnc(SCc2nc3ccccc3s2)o1 | 0.9 | -4.5 | -7.3 | 15.5* | 3.8 | -0.5 | -3.3
CCN(CC)C(=O)CCNS(=O)(=O)c1ccc(C)cc1 | -0.9 | 7.3 | -12.7 | 15.2* | 3.5 | -0.5 | 2.6
O=c1c(CN2CCN(c3cccc(Cl)c3)CC2)coc2c(Cl)cc(Cl)cc12 | 1.1 | -0.2 | -2.4 | 16.4* | -0.3 | -0.5 | 3.7
Cc1cccc2nc(COc3ccc4ccccc4c3Br)cn12 | -1.0 | 1.4 | -10.7 | 32.1* | -5.5 | -0.4 | 11.1
COc1ccc(OC)c(/C=N\NC(=O)c2ccc(-c3ccccc3)cc2)c1 | 1.1 | -3.0 | -5.0 | -0.9 | 4.5 | . | .
Cc1ccccc1NC(=S)NCc1ccc2c(c1)cc(C)n2C | 1.3 | -1.6 | -7.2 | 19.9* | 0.2 | -0.6 | 0.6
CCN(C(=O)C1CCN(S(=O)(=O)c2cccc3nonc23)CC1)c1ccccc1 | 0.9 | -2.7 | -4.8 | 15.1* | 2.7 | -0.6 | -2.1
O=C(CSc1nc2ccc(Nc3nc(N4CCOCC4)nc(N4CCOCC4)n3)cc2s1)N1CCOCC1 | 0.7 | 7.2 | -4.7 | 14.5* | 1.5 | -0.5 | -3.1
COCCNC(=S)N/N=C/c1ccc2c(c1)OCCO2 | 3.6 | 1.3 | -2.5 | -1.7 | 3.1 | . | .
O=C(NCc1ccc(F)cc1)c1cc(C2CCCCN2C(=O)c2ccc(Cl)cc2)on1 (stereo not given) | 0.4 | 0.2 | -1.9 | 15.1* | 5.6 | -0.7 | -5.7
COC(=O)C12C=C3CC(C4CC4)=C3C(=O)N1Cc1[nH]c3ccccc3c1C2 (stereo not given) | . | -1.3 | . | . | -15.5 | . | .
Cc1ccc(C(=O)C2CCN(CC(=O)NCc3cccs3)CC2)cc1 | . | -3.7 | . | . | 0.6 | . | .
CC(C)(C)c1csc(Sc2ccc([N+](=O)[O-])cn2)n1 | -0.3 | -3.7 | -9.5 | 18.0* | 1.8 | 0.7* | 4.2
CCC1CCCCN1Cc1nc2c(c(=O)n(C)c(=O)n2C)n1CC(C)C (stereo not given) | -0.8 | 0.6 | -3.2 | 8.7 | -1.3 | . | .
CCCCN(CC)C(=O)Cn1ncc2c1-c1cc(C)ccc1OC2 | -1.5 | -1.9 | -0.3 | 16.5* | -8.2 | -0.6 | -0.6
N[C@H](C(=O)N1CCC[C@@H]1C(=O)N1CCC2CCN(S(=O)(=O)c3ccccc3)CC21)c1ccccc1 (stereo not given in full) | . | -1.6 | . | . | -1.3 | . | .
Cc1cccc(C(=O)N2CCN(Cc3ccc4c(c3)OCO4)CC2)c1 | 0.9 | 5.9 | -8.7 | 14.8* | 3.5 | 0.2 | 7.2
O=C(CSc1nnc(-c2ccccc2F)n1-c1ccccc1)c1ccc2ccccc2c1 | . | -2.2 | . | . | -3.0 | . | .
C/C(=N\NC(N)=O)c1ccc(-n2ccnc2)cc1 | 1.8 | 2.6 | -2.7 | 3.0 | -6.7 | . | .
Cc1cccc(NC(=O)CN2C(=O)NC(C)(c3ccc4c(c3)OCO4)C2=O)c1 (stereo not given) | -0.3 | -0.6 | -3.1 | -2.4 | -0.5 | . | .
Cc1cccc(NC(=O)c2cc3c(=O)n4ccccc4nc3n(CC(C)C)c2=N)c1 | 0.0 | 2.6 | -1.6 | 14.5* | 1.5 | -0.2 | 2.4
Cc1ccc(-n2c(SCc3c(Cl)cccc3Cl)nnc2-c2ccco2)cc1 | . | -5.8 | . | . | -20.0 | . | .
COc1ccc(NC(=O)CSc2nc3ccccc3c(=O)n2CCCN2CCC(C)CC2)c(OC)c1 | 0.7 | -13.3 | -5.8 | 60.9* | -34.2 | -0.5 | 17.9*
SMILES | MsrA inh | NPR2 activator | bovine MsrA act | HTR2A ag | GC-A act | OPRM1 ag | HTR2A ag conf
C=C(C)CSc1nnc(-c2cc(-c3ccccc3)n[nH]2)n1N | . | -5.7 | . | . | 3.2 | . | .
Cc1ccnc(N2C(=O)c3ccccc3C2=O)c1 | -1.0 | 1.9 | -4.2 | 10.0 | 3.1 | . | .
CC1CN(C(=O)CS(=O)(=O)Cc2ccc(Cl)cc2)CC(C)O1 (stereo not given) | -0.1 | 2.8 | -5.0 | 14.7* | -2.1 | -0.6 | 0.6
COC(=O)CNc1c(-c2ccccn2)nc2ccc(Br)cn12 | 0.7 | -5.6 | -1.9 | 19.3* | -7.3 | -0.6 | -3.6
CCn1c(COc2ccc(C)cc2)nnc1SCC(=O)c1ccc(-c2ccccc2)cc1 | . | 0.7 | . | . | -5.4 | . | .
O=c1cc(C(F)(F)F)nc(SCc2cccc3ccccc23)[nH]1 | -0.9 | 5.7 | -2.4 | 17.6* | 1.1 | -0.6 | 5.2
COc1cccc(CNC(=O)CN2C(=O)COc3ccc(S(=O)(=O)N4CCCCC4)cc32)c1 | 0.3 | 1.0 | -8.6 | 16.1* | 0.8 | -0.8 | -4.9
Cc1oc2ccc(O)cc2c1C(=O)c1ccc([N+](=O)[O-])cc1 | 1.2 | 7.8 | -2.9 | 2.1 | 1.6 | . | .
CC1C(=O)N(Cc2cn(CCC3OCCCO3)nn2)CCS(=O)(=O)N1Cc1ccc(-c2ccccc2)cc1 (stereo not given) | -0.8 | 1.4 | -1.2 | -0.1 | 16.2 | . | .
CCC12CC1(C(=O)OC)C(=O)N1CCc3c([nH]c4ccccc34)C12 (stereo not given) | . | . | -2.0 | 36.8* | . | -0.2 | 28.3*
CC1CC(C)(C)NC(=S)N1CCCC(=O)NCc1ccccc1 (stereo not given) | 0.0 | -1.9 | -0.8 | 14.6* | 1.4 | -0.7 | -1.4
O=C(c1ccccc1)N(CCO)Cc1cc2cc3c(cc2[nH]c1=O)OCCO3 | 0.8 | 1.8 | -3.6 | 1.4 | -1.8 | . | .
C[N+](C)(CCOc1ccccc1)Cc1ccccc1 | 1.5 | 5.9 | -0.9 | 35.4* | -1.6 | 1.6* | 3.0
COC1=C[C@H](C(=O)NCc2ccc(Br)cc2)[C@H](C)[C@@H](c2ccccc2)CC1=O | . | 12.4 | . | . | -4.0 | . | .
O=C(CSc1nnc(CNC(=O)c2ccc(F)cc2)o1)Nc1nccs1 | 0.4 | -0.9 | -9.7 | 14.4* | 0.1 | -0.6 | -3.0
CN(C)/C=C1\C(=O)ON=C1c1ccccc1 | -0.3 | -2.2 | -6.6 | -0.9 | -0.3 | . | .
